# Reference: the supplement of paper PMC6555819
# What was measured:
# Test in all cases: PBM binding z-score (relative to random genomic background probes); higher = stronger binding; sequences stand for … in GC…GCGATTGACAGCGTAGAATGAAGG
# [1] = tested on: RARb homodimer (NR concentration 270 nM)
# Outline: (§1)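 Ligand-free nuclear receptor dimers were applied to custom Agilent 4×180K protein-binding microarrays whose double-stranded probes carried direct-repeat seeds, single-nucleotide variants, half-site ablations and random human genomic background sequences in 34-nt variable regions. Incubation lasted 1 h. Binding z-scores were computed against the random background probes from regression-normalized fluorescence.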
# [2] = tested on: RARg:RXRa (NR concentration 270 nM, RXRa partner concentration 90 nM)
# Outline: as §1
# [3] = tested on: RARg homodimer (NR concentration 270 nM)
# Outline: as §1
# [4] = tested on: RXRa DBDmut IVT, anti-RXR (DBD mutation: RXRa K156A/R161A, NR concentration 90 nM)
# Outline: as §1
# [5] = tested on: RXRa homodimer (NR concentration 180 nM)
# Outline: as §1
# [6] = tested on: THRa:RXRa (NR concentration 90 nM, RXRa partner concentration 90 nM)
# Outline: as §1
# [7] = tested on: THRa homodimer (NR concentration 90 nM)
# Outline: as §1
# [8] = tested on: VDR homodimer (NR concentration 270 nM)
# Outline: as §1
Sequence,PBM binding z-score [1],PBM binding z-score [2],PBM binding z-score [3],PBM binding z-score [4],PBM binding z-score [5],PBM binding z-score [6],PBM binding z-score [7],PBM binding z-score [8]
ACTATTAGTTGAGACGAGGGCATCCGATAGGTTG,0.79,0.519,0.799,0.829,0.473,2.29,0.321,1.38
ATATGTAGGTTACATCCCGGTCATTCAGGCTATG,2.44,2.92,1.76,0.814,1.44,2.18,1.44,1.12
CCTACTGGGCCAACAGGTCATTGATATCAACGTT,2.5,2.56,2.13,0.159,1.91,1.63,0.207,0.761
GCGACTGGGGAAAAGCAGGTTACCATAAGGTTGG,0.416,-0.0185,-0.445,-0.805,0.275,1.25,0.0418,-0.6
TCTCGGAGGACACGGAAGGTCAGAGCTCGACATC,3.98,3.49,4.48,0.816,2.31,3.45,1.37,1.01
AATACAGGGTCACTAGGCCGGAGTAGGTACGAAT,3.18,5.13,4.62,2.81,5.28,3.4,1.2,2.61
ACTAGCAGGCCAAGTTTCGGTCACTCAAACAAAG,1.95,1.68,1.53,0.194,-0.395,0.604,0.212,-0.0934
AGTCAAAGTTCAGGACGAAGTAACGTAAAGCACG,2.72,3.82,4.58,2.8,2.71,1.95,0.0307,1.27
CGTCAAAGTTCAACTAAGGTAAGGTAAAGCACGC,3.92,5.8,6.23,4.39,4.88,5.19,1.95,3.59
CTAGAAAGGTCGTGCTCAGGTGAGTATACCAAAC,2.93,4.96,3.62,2.16,4.44,4.02,0.909,0.842
AGAATGAGGCTACCAAAGATCAGGGAAACGCTTG,-0.364,0.21,0.34,-0.268,0.156,0.463,-0.609,-0.541
TCTGCTAGGTTAGTTGGTCAGCTAACGAGCTGCC,-0.0655,0.00476,-0.189,-0.0929,-0.323,-0.551,-1.24,-1.15
ATATGAAGGTTACATCCGGGTCATTCAGGCTATG,3.52,4.75,2.62,1.08,3.74,4.11,2.47,2.96
ACTATTAGTTGACTTAGGCCAACCGATACGACGC,0.826,0.899,0.91,0.805,0.539,0.898,0.912,0.435
TAGCCTAGGTCATTCAGGAGCCAGTATAGAAAGC,2.45,4.25,4.41,1.37,2.96,2.68,0.478,1.09
GGAACGAGAGCATTCGAGTTGATAGCATGGCGAT,-1.06,-0.435,-0.276,0.441,-0.118,1.04,-1.57,-0.57
CCTTACGTGTCACTCCAGGTTATAGCATCGGAGT,1.36,0.925,1.27,1.09,0.845,3.43,1.14,1.24
CCGACTGGGGCAGAACGGTTACCATACCATCCGG,0.0428,-0.0938,0.284,-1.04,-0.293,-0.413,-0.791,-0.33
CCTAGCAGGCCAATTTGGGTCACTCAAGGCTTGA,2.08,0.9,1.21,0.0247,0.826,3.86,0.606,-0.23

Sequence,PBM binding z-score [1],PBM binding z-score [2],PBM binding z-score [3],PBM binding z-score [4],PBM binding z-score [5],PBM binding z-score [6],PBM binding z-score [7],PBM binding z-score [8]
TCGATTAGTTGAAGGGCAACCGACGAGTCCGTTT,1.04,0.11,0.294,1.01,0.397,-0.146,-0.591,0.943
TCGAGTTGGTTAGTCGGGGCATTCAGCCAACATA,0.0639,-0.34,-0.804,1.41,-0.355,0.331,-0.0261,0.871
CCTATTAGTTTACCATAAGGGCAACCGAAGCTCG,1.96,1.14,1.1,0.915,0.566,2.06,1.39,1.03
ACTCGTAGGACAAAGGTCAGAGCTACGCCAGTGA,4.29,5.58,4.82,1.14,5.3,2.92,0.244,0.657
TTACCAAGATGAAGGTCGTTGATCCCTCTGTAGA,0.806,0.203,0.0937,0.4,0.993,0.726,-0.149,0.756
TTACCAAGGTGAGCTGAGGTCGTGGATCCAACTC,1.97,1.47,0.791,-0.207,1.82,4.83,2.55,0.927
GCTAGTTGGTCAGTAAAAGGTCACATACCGGTCG,5.15,5.2,4.75,0.819,4.95,3.52,1.86,1.74
GCTAGCAGGCCATTTGGGTCACTAAATGACGGGC,1.76,0.89,1.18,-0.318,0.776,1.68,0.196,0.0959
CTACCAAGGTGAACAAGGTCGTCGATTACTATTC,2.3,2.1,1.77,1.08,2.25,3.64,1.9,1.44
AGAATGAGGTGATTAAGATCAGGGAATTGCGGTC,0.255,0.185,0.285,0.136,0.381,1.53,0.417,-0.688
AGTCAAAGTTCATGACGAGGTAACGTAAAGCACG,3.83,6.13,5.76,4.29,4.9,4.23,1.02,4.11
TCTTGTAGATCAAGCAGGTTAAGATAGCCTGAGT,0.14,0.091,0.0595,0.547,0.359,0.324,-0.172,-0.247
GCTATTAGTTGAAAGGGTAACCGAATGATTCTCG,0.907,0.593,0.407,1.01,0.952,0.527,0.212,-0.0669
CCTGCTAGGTCATGGTCAGTTAATCTACAGTATG,3.11,4.04,5.07,2.12,3.12,3.23,1.57,0.435
GCTGCTAGGTTAGGTTGGTCAGCTAACGGGTACG,0.8,0.0162,0.355,0.0127,-0.131,0.0584,-0.34,0.253
GCGACTGGGGCAACAGCAGGTTACCATAACTTAA,0.882,0.815,0.776,-0.15,0.454,1.67,-0.275,-0.281
GCTTGTAGCTCAAGGTTAAGAAAGACTAAGCTAA,-0.0742,0.0545,-0.162,-0.204,0.541,0.986,-0.586,-0.603
CTTCCAAGGTCAAGGTCAGTGAAAGAGACTCGAA,5.12,6.79,7.26,3.07,6.55,4.54,3.64,2.79
CGTCCAAGGTCAATGCTAGGACAGTGAAAGCATT,4.05,5.76,5.95,3.01,4.3,4.3,2.32,2.24

Sequence,PBM binding z-score [1],PBM binding z-score [2],PBM binding z-score [3],PBM binding z-score [4],PBM binding z-score [5],PBM binding z-score [6],PBM binding z-score [7],PBM binding z-score [8]
TAGCCTAGGTCATGCGGGCCTGTATAGTGTCGGC,2.91,3.78,4.07,0.686,2.87,3.03,1.05,-0.143
GATACAGGGTCAAGGCCACAGTACGCGTATTGAT,3.85,5.44,5.11,2.15,5.9,3.69,1.85,1.84
ACTAGCAGGTCAAGTTTGGGTCACTCAAACAAAG,4.03,7.23,5.73,2.25,4.85,4.38,1.93,2.13
CAAACTAAGTCACCGGAAGGTCAAAGTCCGCATG,4.37,5.3,3,1.01,3.92,3.26,1.51,2.19
CCGAGTGGGTTATGGGGCATTCAGGCAACGGTGA,0.766,-0.124,-0.0615,-1.08,0.212,0.303,0.614,0.328
CGAACTAGGACATTGACAGGACAGTGAATAGTAA,0.469,0.496,0.642,0.451,-0.322,0.858,0.623,0.546
AACTCTAGGTAACCAAGTTCAGTGAATGCCGAAC,0.982,0.219,0.32,0.853,0.269,1.34,0.572,2.11
TCGAGTAGGTTAGTCGGGCCATTCAGCCAACATA,-0.0179,-0.285,-0.251,-0.153,-0.135,0.516,-0.252,-0.149
AGAATGAGGTTACCTAAGATCAGGGAAACGCTTG,0.84,2.05,1.65,0.932,2.66,3.93,1.05,0.305
AGTCAAGGTTCATCTAGGTAACGTAAGATATGCT,2.09,3.09,2.93,4.77,3.54,3,0.474,5.03
GATATAGGGTCAAGGCCAGAGTACGCGTATTGAT,3.71,5.6,5.13,2.83,5.81,3.96,2.03,2.59
GATACAGGGTCAGCTAGAGGCCAGAGTGTGGAAA,3.67,6.74,4.74,1.34,4.41,3.15,0.703,0.787
ACTAGTTGATCAGCTGAGGTCACACACAATTCGG,4.17,3.71,3.35,1.75,3.94,4.3,4.96,4.13
CGAACGAGGGCATGGGTTGATAGCAAATGCCGAT,1.27,1.31,1.55,1.93,1.26,1.52,0.384,1.72
TCATATAGGTAAAAGGTGAAATTCGGTGTGGTAA,1.8,1.8,0.738,1.92,3.04,1.77,0.523,0.37
CCTACCAGGCCAGGGTCACTCAAGCATTTCGCTT,2.84,3.13,2.44,-0.231,3.18,2.98,1.56,1.29
TCGACTAGGTTACCAATGGGGCATTCAGCTTTCT,1.02,1.16,0.432,1.07,0.661,0.557,0.42,-0.0453
TGAATGAGGTTATAAGATCAGGGATCGTTGCAAA,-0.0683,1.33,0.782,0.362,2.09,1.68,0.0696,0.406
CCTGCAAGGTCAATGGTCAGCTAAAGCAGCTCGC,3.65,5.83,5.9,3.75,5.35,3.77,1.8,2.45
